Here are results for 15 molecules from PubChem BioAssay (NCI).

Holding throughout (assay): NCI-60 one-dose screen, 48 h (100 = growth as untreated, 0 = no growth, -100 = all killed)
For one test, the system named is HCT-15 colon. The settings on record: 10 µM unless noted.
The test system of the next test is HT29 colon. The settings on record: 10 µM unless noted.
The subject of a further test is SNB-75 CNS. The settings on record: 10 µM unless noted.
Another test has as its system SNB-19 CNS. The settings on record: 10 µM unless noted.
For the next test, the system named is U251 CNS. The settings on record: 10 µM unless noted.
The next test relates to PC-3 prostate. The settings on record: 10 µM unless noted.
A further test deals with SK-MEL-5 melanoma. The settings on record: 10 µM unless noted.
The test system of another test is LOX IMVI melanoma. The settings on record: 10 µM.
For the next test, the system named is SK-MEL-28 melanoma. The settings on record: 10 µM unless noted.
The subject of another test is UACC-62 melanoma. The settings on record: 10 µM unless noted.

The panel holds about 83,000 compounds, 20% with a hit somewhere; the sample as a whole holds those more often.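 Negative percent growth values reflect cell death: -40 means 40% of the cells present at the start died, and -100 means all died.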 Values without a mark were called inactive. Active and inactive are the calls of the source. Rule for the calls: active = growth percent below 10; inactive = the rest.

Regarding `CC(C)(C)CC1(C)NC(=O)NC1=O` (stereo not given), the growth is 110% in the test with HCT-15 colon; 107% with HT29 colon; 83.8% in the test with SNB-75 CNS; 110% in the test with SNB-19 CNS; 111% in the test with U251 CNS; 106% with PC-3 prostate. Also, the growth was 108% in the test with SK-MEL-5 melanoma, 102% in the test on LOX IMVI melanoma and 116% in the test with SK-MEL-28 melanoma.

`C=C(C)COc1ccc(C(C)(C)C)cc1`: the growth in the test on HCT-15 colon is 108%; with HT29 colon, 99.2%; in the test with SNB-75 CNS, 94%; in the test with SNB-19 CNS it was 103%; in the test on U251 CNS, 88.5%; with PC-3 prostate, 96.9%. Further, the values for the growth in the test on SK-MEL-5 melanoma, with LOX IMVI melanoma and with SK-MEL-28 melanoma were 104%, 101% and 108%, respectively.

As to `C/C(O)=C(/C=N/C(=S)Nc1ccccc1)C(=O)Nc1ccccc1C`, the growth in the test with HCT-15 colon is 96.7%; with HT29 colon, 105%; in the test with SNB-75 CNS, 92.4%; with SNB-19 CNS it was 93.9%; in the test on U251 CNS it was 95.4%; in the test with PC-3 prostate it was 86.5%. The growth in the test on SK-MEL-5 melanoma is 93.9%; in the test on LOX IMVI melanoma, 94.4%; with SK-MEL-28 melanoma it was 110%.

`O=S(=O)(O)c1cccnc1`: the growth with HCT-15 colon was 114%; in the test with HT29 colon, 117%; in the test on SNB-75 CNS, 79.5%; in the test with SNB-19 CNS, 96%; with U251 CNS, 113%; in the test on PC-3 prostate, 102%. For the same molecule, the growth in the test on SK-MEL-5 melanoma is 103%; with LOX IMVI melanoma, 108%; in the test on SK-MEL-28 melanoma it was 114%.

In the case of `C/C(=N\N=C(/C)c1cccc([N+](=O)[O-])c1)c1cccc([N+](=O)[O-])c1`, the growth was 100% with HCT-15 colon; 87.9% in the test on HT29 colon; 83.8% in the test with SNB-75 CNS; 80.7% in the test on SNB-19 CNS; 91.1% in the test on U251 CNS; 86.7% in the test with PC-3 prostate. The values for the growth with SK-MEL-5 melanoma, with LOX IMVI melanoma and in the test on SK-MEL-28 melanoma were 94.3%, 91.6% and 101%, respectively.

For the molecule `OCCOc1ccc(-c2cc(-c3ccccn3)nc(-c3ccccn3)c2)cc1`, the growth with HCT-15 colon is 19.1%; with HT29 colon, 4.07% (active); with SNB-75 CNS it was 24.1%; in the test with SNB-19 CNS, 20.6%; with U251 CNS it was 4.7% (active); with PC-3 prostate, 20.1%. Besides, the growth with UACC-62 melanoma is -44.8% (active).

Take `C=CC(C)(C)n1cc(C2=C(O)C(=O)C(c3cn(C(C)(C)C=C)c4ccccc34)=C(O)C2=O)c2ccccc21`: the growth with HCT-15 colon was 84.2%; with HT29 colon, 99.3%; in the test on SNB-75 CNS, 67.8%; with SNB-19 CNS, 80.2%; in the test on U251 CNS, 82.6%; with PC-3 prostate it was 80.8%. For the same molecule, the growth in the test with LOX IMVI melanoma was 97.2%.

Turning to `CCCC(=O)CC(=O)c1ccccc1`, the growth is 103% with HCT-15 colon; 91.1% in the test with HT29 colon; 105% in the test on SNB-75 CNS; 103% in the test on SNB-19 CNS; 86% in the test on U251 CNS; 99.5% in the test with SK-MEL-5 melanoma. Moreover, the growth with UACC-62 melanoma is 103%; in the test with LOX IMVI melanoma it was 97.5%; in the test on SK-MEL-28 melanoma, 107%.

Take `Oc1cc2ccccc2c(-c2c(O)c(O)cc3ccccc23)c1O`: the growth in the test with HCT-15 colon is 28.2%; in the test on HT29 colon, 45.3%; with SNB-75 CNS it was 41.5%; in the test with SNB-19 CNS it was 41.5%; in the test on U251 CNS, 33.9%; with PC-3 prostate, 14.7%. Moreover, the growth with UACC-62 melanoma was 27.9%; with LOX IMVI melanoma, 14.5%; with SK-MEL-28 melanoma it was 53.2%.

For the molecule `Nc1cc(F)ccc1[N+](=O)[O-]`, the growth in the test with HCT-15 colon is 102%; in the test with HT29 colon it was 109%; in the test with SNB-75 CNS it was 85.9%; in the test with SNB-19 CNS, 102%; in the test with U251 CNS it was 106%; in the test with PC-3 prostate, 87.5%. Further, the growth in the test on UACC-62 melanoma was 101%; in the test on LOX IMVI melanoma, 100%; with SK-MEL-28 melanoma it was 104%.

For the molecule `CC(C)N(CCCC#N)C(C)C`, the growth with HCT-15 colon is 96.7%; in the test on HT29 colon, 86.6%; in the test with SNB-75 CNS it was 85.2%; with SNB-19 CNS, 90.7%; in the test with U251 CNS, 92.4%; in the test on PC-3 prostate, 86.7%. The growth is 95.2% in the test on UACC-62 melanoma, 97.7% in the test with LOX IMVI melanoma and 95.3% with SK-MEL-28 melanoma.

In the case of `O=[N+]([O-])c1c(Cl)ncnc1Cl`, the growth in the test with HCT-15 colon was 100%; in the test with HT29 colon, 107%; with SNB-75 CNS, 87.7%; with SNB-19 CNS, 106%; in the test on U251 CNS it was 95.9%; with PC-3 prostate, 90.3%. The growth in the test on UACC-62 melanoma was 110%; with LOX IMVI melanoma it was 107%; in the test with SK-MEL-28 melanoma, 105%.

On to `CCCC1OC(c2ccco2)OCC1CC` (stereo not given), for which the growth with HCT-15 colon was 97.2%; in the test on HT29 colon, 103%; in the test on SNB-75 CNS, 84.2%; in the test on SNB-19 CNS, 98.2%; in the test with U251 CNS, 94.8%; in the test on PC-3 prostate, 92.5%. Besides, the growth in the test on UACC-62 melanoma is 91.7%; in the test on LOX IMVI melanoma, 95.1%; in the test on SK-MEL-28 melanoma it was 113%.

`O=C(O)c1ccccc1Cc1ccc2c(c1)CCCC2`: the growth is 104% in the test on HCT-15 colon; 107% in the test on HT29 colon; 87.2% in the test with SNB-75 CNS; 102% with SNB-19 CNS; 111% in the test with U251 CNS; 103% in the test with PC-3 prostate. Also, the growth was 96.4% in the test on UACC-62 melanoma and 108% with SK-MEL-28 melanoma.

Turning to `C=CCc1cc(OC)c(O)c(OC)c1`, the growth in the test with HCT-15 colon was 98.7%; with HT29 colon, 99.7%; in the test on SNB-75 CNS it was 90.9%; in the test on SNB-19 CNS, 109%; in the test with U251 CNS it was 97.2%; in the test on PC-3 prostate, 95.4%. Further, the figures for the growth in the test with UACC-62 melanoma, with LOX IMVI melanoma and with SK-MEL-28 melanoma were 103%, 101% and 108%, respectively.
